Test results reported in the supplement of paper PMC11732987, “Enantioselective OTUD7B fragment discovery through chemoproteomics screening and high-throughput optimisation” (Communications Chemistry, 2025).

Tests used:
Experiment in all cases: log2 ratio of Biotin-Ahx-Ub-VS probe labelling (fragment/DMSO); higher = less target engagement (more negative = stronger competition), active = hit call of the paper (q ≤ 0.05, log2 ratio ≤ -1)
Settings in all cases: compound concentration: 200 uM; treatment time: 3 h
[1] = biological target: USP34 (UniProt Q70CQ2)
Sequence of USP34 (Q70CQ2 whole entry, the tested form may be a part): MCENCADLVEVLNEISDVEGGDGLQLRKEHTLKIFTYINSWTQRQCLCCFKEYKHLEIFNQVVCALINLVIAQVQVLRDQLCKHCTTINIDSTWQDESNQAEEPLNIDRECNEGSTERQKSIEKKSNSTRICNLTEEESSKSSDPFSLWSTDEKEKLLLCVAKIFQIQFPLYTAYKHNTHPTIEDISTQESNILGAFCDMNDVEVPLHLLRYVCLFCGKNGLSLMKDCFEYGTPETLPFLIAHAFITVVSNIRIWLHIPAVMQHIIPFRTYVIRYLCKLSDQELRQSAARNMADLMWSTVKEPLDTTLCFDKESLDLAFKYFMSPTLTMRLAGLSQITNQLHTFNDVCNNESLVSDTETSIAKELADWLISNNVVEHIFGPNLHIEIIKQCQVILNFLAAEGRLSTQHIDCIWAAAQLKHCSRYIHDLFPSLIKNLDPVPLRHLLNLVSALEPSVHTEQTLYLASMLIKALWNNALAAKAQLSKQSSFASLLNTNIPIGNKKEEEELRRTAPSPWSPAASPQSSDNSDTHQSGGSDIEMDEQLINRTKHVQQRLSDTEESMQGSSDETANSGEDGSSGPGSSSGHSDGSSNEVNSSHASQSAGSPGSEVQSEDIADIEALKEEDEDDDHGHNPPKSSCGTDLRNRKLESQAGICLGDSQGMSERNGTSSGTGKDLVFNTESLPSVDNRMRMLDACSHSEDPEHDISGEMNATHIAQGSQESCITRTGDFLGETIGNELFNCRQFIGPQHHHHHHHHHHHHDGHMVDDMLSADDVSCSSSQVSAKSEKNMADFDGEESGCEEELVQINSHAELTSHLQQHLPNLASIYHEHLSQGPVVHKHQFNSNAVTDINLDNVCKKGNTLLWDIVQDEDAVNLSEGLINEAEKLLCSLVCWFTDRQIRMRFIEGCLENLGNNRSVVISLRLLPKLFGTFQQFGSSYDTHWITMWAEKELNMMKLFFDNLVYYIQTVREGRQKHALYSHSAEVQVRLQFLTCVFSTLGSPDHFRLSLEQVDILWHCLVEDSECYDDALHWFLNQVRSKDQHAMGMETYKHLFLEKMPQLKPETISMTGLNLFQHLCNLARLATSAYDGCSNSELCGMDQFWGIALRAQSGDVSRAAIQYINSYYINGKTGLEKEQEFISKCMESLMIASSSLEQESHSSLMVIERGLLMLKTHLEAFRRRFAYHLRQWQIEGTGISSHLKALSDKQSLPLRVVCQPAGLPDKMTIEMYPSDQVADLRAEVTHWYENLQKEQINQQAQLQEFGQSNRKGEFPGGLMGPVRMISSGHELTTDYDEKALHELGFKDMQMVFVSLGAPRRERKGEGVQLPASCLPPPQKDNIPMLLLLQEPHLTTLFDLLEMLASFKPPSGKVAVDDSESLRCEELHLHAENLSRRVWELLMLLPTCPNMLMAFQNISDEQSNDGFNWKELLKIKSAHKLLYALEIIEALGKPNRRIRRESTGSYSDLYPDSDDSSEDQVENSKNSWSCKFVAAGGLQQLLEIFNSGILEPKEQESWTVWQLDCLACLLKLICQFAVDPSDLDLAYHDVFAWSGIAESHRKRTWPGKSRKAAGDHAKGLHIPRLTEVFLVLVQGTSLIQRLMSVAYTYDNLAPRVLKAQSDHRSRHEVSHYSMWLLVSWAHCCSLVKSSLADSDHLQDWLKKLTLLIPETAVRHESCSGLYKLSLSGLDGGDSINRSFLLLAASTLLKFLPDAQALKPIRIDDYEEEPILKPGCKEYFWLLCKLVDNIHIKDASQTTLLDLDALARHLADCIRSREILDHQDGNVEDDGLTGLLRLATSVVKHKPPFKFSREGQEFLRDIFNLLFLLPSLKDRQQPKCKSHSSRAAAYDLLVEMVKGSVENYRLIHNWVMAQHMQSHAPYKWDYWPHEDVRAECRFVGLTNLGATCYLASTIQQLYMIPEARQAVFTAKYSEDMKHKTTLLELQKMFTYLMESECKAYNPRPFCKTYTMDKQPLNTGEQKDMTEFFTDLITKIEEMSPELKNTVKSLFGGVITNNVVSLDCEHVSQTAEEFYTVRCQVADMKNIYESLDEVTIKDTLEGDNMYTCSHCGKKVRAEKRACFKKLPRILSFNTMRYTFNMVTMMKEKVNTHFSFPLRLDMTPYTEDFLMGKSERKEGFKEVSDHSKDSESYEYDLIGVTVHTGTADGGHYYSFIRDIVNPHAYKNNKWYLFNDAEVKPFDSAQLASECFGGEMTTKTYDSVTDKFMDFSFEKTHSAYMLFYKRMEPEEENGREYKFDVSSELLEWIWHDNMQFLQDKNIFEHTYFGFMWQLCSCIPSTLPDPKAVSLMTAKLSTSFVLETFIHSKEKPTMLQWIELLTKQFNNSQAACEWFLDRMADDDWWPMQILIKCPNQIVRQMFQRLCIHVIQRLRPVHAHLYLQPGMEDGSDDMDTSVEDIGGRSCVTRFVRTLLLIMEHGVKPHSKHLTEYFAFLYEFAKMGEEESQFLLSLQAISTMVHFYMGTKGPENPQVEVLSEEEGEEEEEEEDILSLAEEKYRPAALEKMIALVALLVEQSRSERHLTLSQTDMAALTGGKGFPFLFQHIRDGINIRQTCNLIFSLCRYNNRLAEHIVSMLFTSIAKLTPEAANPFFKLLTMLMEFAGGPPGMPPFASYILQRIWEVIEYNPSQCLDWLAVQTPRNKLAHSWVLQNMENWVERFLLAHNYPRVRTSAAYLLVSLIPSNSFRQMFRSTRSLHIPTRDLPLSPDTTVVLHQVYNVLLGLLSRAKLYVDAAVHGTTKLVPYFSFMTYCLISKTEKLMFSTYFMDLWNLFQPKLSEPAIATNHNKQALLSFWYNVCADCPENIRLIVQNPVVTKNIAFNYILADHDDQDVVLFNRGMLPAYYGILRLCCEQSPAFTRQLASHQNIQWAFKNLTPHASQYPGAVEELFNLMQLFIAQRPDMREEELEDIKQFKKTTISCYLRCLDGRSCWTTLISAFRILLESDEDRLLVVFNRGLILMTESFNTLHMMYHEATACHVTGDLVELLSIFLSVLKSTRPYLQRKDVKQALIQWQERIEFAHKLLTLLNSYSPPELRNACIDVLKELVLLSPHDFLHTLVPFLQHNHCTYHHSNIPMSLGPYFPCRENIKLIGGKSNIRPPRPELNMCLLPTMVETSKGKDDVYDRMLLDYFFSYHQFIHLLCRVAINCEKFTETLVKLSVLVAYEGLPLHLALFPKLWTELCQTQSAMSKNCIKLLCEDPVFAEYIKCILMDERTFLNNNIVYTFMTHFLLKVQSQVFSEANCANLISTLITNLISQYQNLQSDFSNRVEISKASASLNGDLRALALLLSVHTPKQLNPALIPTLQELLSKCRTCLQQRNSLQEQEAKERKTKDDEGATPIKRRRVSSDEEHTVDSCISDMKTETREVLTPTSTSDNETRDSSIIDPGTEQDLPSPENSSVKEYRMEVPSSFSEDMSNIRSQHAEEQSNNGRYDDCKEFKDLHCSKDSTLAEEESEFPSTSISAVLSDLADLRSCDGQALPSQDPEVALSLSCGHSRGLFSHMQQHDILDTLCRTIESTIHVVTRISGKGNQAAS
Summary of the method: (§1)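 HEK293T lysate, 495 µg per sample in Tris/CHAPS/IGEPAL buffer with protease inhibitors, was treated in triplicate with fragment at 200 µM or vehicle for 3 h and then with Biotin-Ahx-Ub-VS at 0.5 µM final for 1 h. Labelled DUBs were NeutrAvidin-enriched, digested with LysC and trypsin, and run by diaPASEF LC-MS/MS. Spectronaut label-free quantities were global-median-normalised, and values are average log2 fragment/vehicle ratios by unpaired t-test on proteins with ≥2 unique peptides.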

[2] = biological target: T1, USP36 (UniProt Q9P275)
T1 sequence (whole entry): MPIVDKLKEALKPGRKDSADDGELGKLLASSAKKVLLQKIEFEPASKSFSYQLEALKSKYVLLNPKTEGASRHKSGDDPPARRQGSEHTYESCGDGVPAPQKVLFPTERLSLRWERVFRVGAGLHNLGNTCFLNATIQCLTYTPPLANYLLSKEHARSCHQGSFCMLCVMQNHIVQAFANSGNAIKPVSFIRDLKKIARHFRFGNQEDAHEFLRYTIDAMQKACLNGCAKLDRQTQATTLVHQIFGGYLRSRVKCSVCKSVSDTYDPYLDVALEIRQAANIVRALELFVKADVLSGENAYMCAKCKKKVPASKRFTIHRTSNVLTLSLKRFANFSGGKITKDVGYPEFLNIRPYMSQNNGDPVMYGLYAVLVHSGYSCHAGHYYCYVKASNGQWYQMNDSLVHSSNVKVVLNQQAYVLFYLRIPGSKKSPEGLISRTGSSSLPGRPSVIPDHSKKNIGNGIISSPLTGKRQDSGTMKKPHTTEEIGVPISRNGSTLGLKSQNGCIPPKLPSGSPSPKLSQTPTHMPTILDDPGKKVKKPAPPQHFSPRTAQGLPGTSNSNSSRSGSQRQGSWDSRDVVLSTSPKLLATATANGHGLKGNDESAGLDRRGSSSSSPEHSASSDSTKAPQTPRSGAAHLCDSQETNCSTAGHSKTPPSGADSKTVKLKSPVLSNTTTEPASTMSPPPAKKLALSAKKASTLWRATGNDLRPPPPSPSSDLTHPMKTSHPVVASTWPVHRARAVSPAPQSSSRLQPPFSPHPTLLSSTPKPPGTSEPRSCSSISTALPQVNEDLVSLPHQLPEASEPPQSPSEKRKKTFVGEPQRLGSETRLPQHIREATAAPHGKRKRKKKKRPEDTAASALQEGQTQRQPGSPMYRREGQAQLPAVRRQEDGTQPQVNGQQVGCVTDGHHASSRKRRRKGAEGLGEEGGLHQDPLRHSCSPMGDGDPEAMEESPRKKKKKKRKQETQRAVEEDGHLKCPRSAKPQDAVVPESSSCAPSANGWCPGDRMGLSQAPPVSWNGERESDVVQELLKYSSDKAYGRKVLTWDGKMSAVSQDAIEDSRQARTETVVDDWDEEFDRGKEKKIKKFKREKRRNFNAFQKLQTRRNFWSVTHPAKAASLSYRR
Summary of the method: as §1

[3] = biological target: T2, USP38 (UniProt Q8NB14)
T2 sequence (whole entry): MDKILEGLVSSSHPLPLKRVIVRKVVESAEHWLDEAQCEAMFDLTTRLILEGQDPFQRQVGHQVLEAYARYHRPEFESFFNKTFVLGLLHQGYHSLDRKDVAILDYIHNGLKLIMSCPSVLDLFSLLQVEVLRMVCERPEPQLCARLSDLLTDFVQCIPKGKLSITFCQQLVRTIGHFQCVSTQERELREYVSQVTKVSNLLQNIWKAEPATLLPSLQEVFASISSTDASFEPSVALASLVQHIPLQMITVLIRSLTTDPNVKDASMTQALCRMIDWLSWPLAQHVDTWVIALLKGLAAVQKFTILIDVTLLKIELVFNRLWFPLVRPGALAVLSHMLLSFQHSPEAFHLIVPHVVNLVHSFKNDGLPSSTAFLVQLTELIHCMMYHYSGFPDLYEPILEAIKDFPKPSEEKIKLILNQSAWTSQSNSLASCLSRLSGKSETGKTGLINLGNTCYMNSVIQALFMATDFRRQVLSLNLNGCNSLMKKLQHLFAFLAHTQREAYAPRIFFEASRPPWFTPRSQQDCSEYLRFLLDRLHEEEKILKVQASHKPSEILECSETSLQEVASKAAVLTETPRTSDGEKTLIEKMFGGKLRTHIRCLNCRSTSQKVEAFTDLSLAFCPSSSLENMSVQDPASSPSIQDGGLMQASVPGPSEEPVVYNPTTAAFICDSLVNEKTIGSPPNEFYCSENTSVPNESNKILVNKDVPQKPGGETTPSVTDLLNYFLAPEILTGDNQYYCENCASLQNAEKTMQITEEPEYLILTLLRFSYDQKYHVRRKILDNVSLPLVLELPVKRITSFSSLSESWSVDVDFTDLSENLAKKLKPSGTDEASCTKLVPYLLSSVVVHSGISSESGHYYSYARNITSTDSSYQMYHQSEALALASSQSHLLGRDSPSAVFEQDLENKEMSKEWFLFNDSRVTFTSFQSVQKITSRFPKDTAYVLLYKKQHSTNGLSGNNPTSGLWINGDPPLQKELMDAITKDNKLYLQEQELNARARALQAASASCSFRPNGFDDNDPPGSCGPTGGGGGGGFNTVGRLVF
Summary of the method: as §1

[4] = biological target: T3, USP39 (UniProt Q53GS9)
T3 sequence (whole entry): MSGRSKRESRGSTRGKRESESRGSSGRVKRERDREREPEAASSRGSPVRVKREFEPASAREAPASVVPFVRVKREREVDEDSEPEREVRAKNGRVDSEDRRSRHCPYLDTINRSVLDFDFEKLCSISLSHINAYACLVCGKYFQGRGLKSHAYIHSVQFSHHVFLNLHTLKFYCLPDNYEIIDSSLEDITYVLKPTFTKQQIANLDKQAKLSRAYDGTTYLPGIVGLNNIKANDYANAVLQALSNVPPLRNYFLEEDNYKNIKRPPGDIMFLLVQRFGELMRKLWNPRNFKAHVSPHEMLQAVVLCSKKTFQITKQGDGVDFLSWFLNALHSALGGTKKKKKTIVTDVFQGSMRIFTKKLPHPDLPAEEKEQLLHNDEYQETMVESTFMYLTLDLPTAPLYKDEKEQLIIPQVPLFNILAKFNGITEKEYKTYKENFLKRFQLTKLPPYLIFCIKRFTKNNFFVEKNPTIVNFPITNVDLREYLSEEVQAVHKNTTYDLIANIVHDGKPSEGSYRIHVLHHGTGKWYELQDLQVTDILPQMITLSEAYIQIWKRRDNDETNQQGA
Summary of the method: as §1

[5] = biological target: T4, USP4 (UniProt Q13107)
T4 sequence (whole entry): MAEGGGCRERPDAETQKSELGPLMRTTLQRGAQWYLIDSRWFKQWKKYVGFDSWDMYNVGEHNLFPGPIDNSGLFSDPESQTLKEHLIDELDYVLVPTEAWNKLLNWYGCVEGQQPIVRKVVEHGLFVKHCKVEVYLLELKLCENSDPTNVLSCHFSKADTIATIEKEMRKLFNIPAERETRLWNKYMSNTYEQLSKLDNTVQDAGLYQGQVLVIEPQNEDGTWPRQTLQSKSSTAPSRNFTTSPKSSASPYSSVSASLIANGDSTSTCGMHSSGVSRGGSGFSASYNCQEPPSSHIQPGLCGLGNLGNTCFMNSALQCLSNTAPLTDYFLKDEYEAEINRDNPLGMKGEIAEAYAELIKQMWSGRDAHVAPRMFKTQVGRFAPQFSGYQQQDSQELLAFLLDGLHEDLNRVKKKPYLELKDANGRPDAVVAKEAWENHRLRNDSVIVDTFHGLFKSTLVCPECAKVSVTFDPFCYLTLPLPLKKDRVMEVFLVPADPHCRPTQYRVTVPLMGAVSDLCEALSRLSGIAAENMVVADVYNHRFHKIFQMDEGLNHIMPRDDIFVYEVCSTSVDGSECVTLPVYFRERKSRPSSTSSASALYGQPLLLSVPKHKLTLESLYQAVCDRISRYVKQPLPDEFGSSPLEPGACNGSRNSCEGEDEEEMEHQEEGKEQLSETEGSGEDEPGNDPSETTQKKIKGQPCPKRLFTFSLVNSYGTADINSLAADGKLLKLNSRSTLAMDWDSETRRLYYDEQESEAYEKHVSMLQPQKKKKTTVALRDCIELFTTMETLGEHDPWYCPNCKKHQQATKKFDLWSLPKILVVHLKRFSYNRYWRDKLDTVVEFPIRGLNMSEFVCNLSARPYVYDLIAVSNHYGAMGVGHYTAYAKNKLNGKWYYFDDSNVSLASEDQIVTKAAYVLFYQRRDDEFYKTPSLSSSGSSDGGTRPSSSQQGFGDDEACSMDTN
Summary of the method: as §1

Measured: log2 ratio of Biotin-Ahx-Ub-VS probe labelling

Cc1cc(C(=O)NC2CCN(C(=O)CCl)CC2)no1
inactive: [1] -0.22 | [2] -0.0502 | [3] 0.122 | [4] 0.0572 | [5] -0.111
